Test [1] deals with Estrogen receptor beta (Homo sapiens) (UniProt Q92731). The experiment in a line: qHTS assay to identify small molecule agonists of the estrogen receptor beta (ER-beta) signaling pathway (AID 1259377; active = well fitted activation curve with a large enough effect in the signal ratio in the repeat runs, not every such curve was filed as active; the % refers to the signal ratio). In outline:
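Ratiometric beta-lactamase FRET read-out came after 2 h substrate loading at room temperature. It followed 16 h compound treatment at 37C of GripTite HEK293T cells carrying a UAS-bla reporter, plated in 2% charcoal-stripped FBS medium.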
(In qHTS, concentration-response curves come from the screen itself.)

For test [2] the target is unchanged. Briefly: qHTS assay to identify small molecule antagonists of the estrogen receptor beta (ER-beta) signaling pathway (AID 1259378; active = well fitted inhibition curve with a large enough effect in the signal ratio in the repeat runs, not every such curve was filed as active; the % refers to the signal ratio; also: potency is read from the fitted curve at half-maximal effect). In outline: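 ER-beta-UAS-bla HEK293T (GripTite) cells in 2% charcoal-stripped FBS medium were preincubated 6 hr at 37C, dosed with compound, then stimulated with 1 nM E2 (final) for 16 hr; beta-lactamase reporter read by B/G FRET fluorescence after 2 hr substrate loading.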

Test [3] can be described thus: qHTS assay to identify small molecule agonists of the androgen receptor (AR) signaling pathway in the presence of an antagonist - cell viability counter screen (AID 1259379). Also: nearly all actives have a fitted effect of over 25% in size. Also: potency is read from the fitted curve at half-maximal effect. In outline:
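Each compound was tested at 15 concentrations on MDA-kb2 cells in the presence of 3.0uM nilutamide. Viability was measured by CellTiter-Fluor fluorescence after a 16 hr incubation at 37C in a CO2-free atmosphere.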

Test [4] can be described thus: qHTS assay to identify small molecule agonists of the estrogen receptor beta (ER-beta) signaling pathway - cell viability counter screen (AID 1259380). Also: nearly all actives have a fitted effect of over 30% in size. Also: potency is read from the fitted curve at half-maximal effect. In outline: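 Compounds dissolved in DMSO were pin-transferred onto ER-beta-UAS-bla HEK293T cells that had settled 6 hr, and exposure ran 16 hr at 37C. Following the reporter read, CellTiter-Glo luminescence after 30 min at room temperature indicated cytotoxicity.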

The nature of test [5]: qHTS assay to identify small molecule antagonists of the estrogen receptor beta (ER-beta) signaling pathway - cell viability counter screen (AID 1259382). Also: nearly all actives have a fitted effect of over 55% in size. Also: potency is read from the fitted curve at half-maximal effect. In outline: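 CellTiter-Glo ATP luminescence measured after the LiveBLAzer read in the same wells; ER-beta-UAS-bla HEK293T cells, 16 hr compound treatment with 1nM 17-beta-estradiol agonist at 37C, 5% CO2.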
The target in test [6] is Estrogen receptor (Homo sapiens) (UniProt P03372). Briefly: qHTS assay to identify small molecule agonists of the estrogen receptor alpha (ER-alpha) signaling pathway in the presence of an antagonist (AID 1259383; calls by dose curve; also: top concentration of the series differs between compounds; nearly all actives have a fitted effect of over 15% in size). In outline: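 Luminescent ERE-luciferase reporter, VM7Luc4E2 cells (endogenous ER-alpha); 10.0nM ICI-182,780 final; 15-point compound titration; 22hr at 37C; ONE-Glo, 30min RT.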

Test [7] deals with Progesterone receptor (Homo sapiens) (UniProt P06401). Briefly: qHTS assay to identify small molecule agonists of the progesterone receptor (PR) signaling pathway (AID 1346784; calls by dose curve; also: nearly all actives have a fitted effect of over 30% in size). In outline:
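Agonist qHTS: compounds pinned onto 3,000 PR-UAS-bla HEK 293T cells per well in charcoal-stripped serum medium, 16hr at 37C, then beta-lactamase activity measured by LiveBLAzer FRET fluorescence after 2 hours at room temperature.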

The nature of test [8]: qHTS assay to identify small molecule antagonists of the progesterone receptor (PR) signaling pathway - cell viability counter screen (AID 1346798). Also: nearly all actives have a fitted effect of over 50% in size. Also: potency is read from the fitted curve at half-maximal effect. In outline:
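Cytotoxicity read as CellTiter-Glo luminescence (30 min, room temperature) in the same wells as the beta-lactamase readout. HEK293T PR-UAS-bla cells in charcoal-stripped 2% FBS received compound and R5020, then 16 h at 37C, 5% CO2.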

A short description of test [9]: qHTS assay to identify small molecule agonists of the progesterone receptor (PR) signaling pathway - cell viability counter screen (AID 1346799; calls by dose curve; also: nearly all actives have a fitted effect of over 45% in size; also: potency is read from the fitted curve at half-maximal effect). In outline:
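Cytotoxicity measured by CellTiter-Glo luminescence (30 min, RT) in the same wells as the PR beta-lactamase agonist read. Those HEK293T cells had 16 h compound treatment at 37 C in 2% charcoal-stripped FBS medium.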

A short description of test [10]: qHTS assay to identify small molecule antagonists of the TGF-beta/Smad signaling pathway - cell viability counter screen (AID 1346824). Also: nearly all actives have a fitted effect of over 50% in size. Also: potency is read from the fitted curve at half-maximal effect. In outline:
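SBE-bla HEK 293T cells were plated overnight at 37 C, then given compounds in DMSO plus TGF-beta1 (added as 0.25 ng/mL solution) for 5 hr. After the bla read, CellTiter-Glo was added to the same wells and luminescence read after 30 min at room temperature.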

A short description of test [11]: qHTS assay to identify small molecule agonists of the TGF-beta/Smad signaling pathway - cell viability counter screen (AID 1346829). Also: top concentration of the series differs between compounds; nearly all actives have a fitted effect of over 45% in size. In outline: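 Luminescence from CellTiter-Glo, read after a 30 min room-temperature incubation, gives cell viability of SBE-bla HEK 293T cells treated 5 hr with compounds at 37 C.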
Test [12] addresses Thyrotropin-releasing hormone receptor (Homo sapiens) (UniProt P34981). The experiment in a line: qHTS assay to identify small molecule antagonists of the thyrotropin-releasing hormone receptor (TRHR) signaling pathway (AID 1346877; active = well fitted inhibition curve with a large enough effect in the repeat runs, not every such curve was filed as active; also: series mostly up to about 51 µM). In outline:
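Calcium signal in dye-loaded TRHR/HEK293 cells; compounds added 5 min before TRH (1 nM final); fluorescence monitored 3 min at 1 s steps.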

For test [13] the target is unchanged. The experiment in a line: qHTS assay to identify small molecule agonists of the thyrotropin-releasing hormone receptor (TRHR) signaling pathway (AID 1346891; calls by dose curve; also: series mostly up to about 58 µM). In outline: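 Agonist-mode intracellular calcium readout: kinetic fluorescence over 3 min at 1 s intervals after compound addition to TRHR-HEK293 cells (18 h seeded, 2 h dye-loaded at 37 C). Fifteen concentrations, triplicates.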

Test [14] can be described thus: qHTS assay to identify small molecule agonists of the estrogen receptor alpha (ER-alpha) signaling pathway in the presence of an antagonist - cell viability counter screen (AID 1259386).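 Also: series mostly up to about 92 µM; cells exposed to compounds for 22 h at 37 °C before the viability read; nearly all actives have a fitted effect of over 30% in size.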 The essentials: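 Using estrogen-depleted VM7Luc4E2 cells, the 15-concentration compound series was applied together with 10.0nM ICI-182,780 and incubated 22hr at 37C/5% CO2. Cell viability was then scored by CellTiter-Fluor.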

For test [15], the target named is Progesterone receptor (Homo sapiens) (UniProt P06401). The experiment in a line: qHTS assay to identify small molecule antagonists of the progesterone receptor (PR) signaling pathway (AID 1346795; active = well fitted inhibition curve with a large enough effect in the signal ratio in the repeat runs, not every such curve was filed as active; the % refers to the signal ratio; also: potency is read from the fitted curve at half-maximal effect). In outline:
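Antagonist mode with agonist R5020 at 1 nM final and 16 hr incubation at 37C. Reporter was beta-lactamase driven by UAS in HEK293T (PR-UAS-bla), 2% charcoal-stripped serum; signal from LiveBLAzer FRET substrate, 2 hr at room temperature.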

Test [16] is described as follows: qHTS assay to identify small molecule agonists of the TGF-beta/Smad signaling pathway (AID 1346859; active = well fitted activation curve with a large enough effect in the signal ratio in the repeat runs, not every such curve was filed as active; the % refers to the signal ratio; also: series mostly up to about 77 µM). The essentials:
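Fluorescence (ex 405 nm; em 460 and 530 nm) was read 2 h after LiveBLAzer FRET substrate at RT. The preceding compound treatment of overnight-plated SBE-bla HEK293T cells lasted 5 h at 37 C.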

A short description of test [17]: qHTS assay to identify small molecule agonists or antagonists of the thyroid stimulating hormone receptor (TSHR) signaling pathway - wild type cell line counter screen (AID 1259384; calls by dose curve). In outline: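 Wild-type HEK293 cells were plated 18 h at 37 C/5% CO2, pin-dosed with compound plus Ro20-1724 medium, held 30 min at room temperature, then given cAMP-d2 and anti-cAMP-cryptate; fluorescence was read after 1 h. Fifteen concentrations, triplicate.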

The target in test [18] is Thyrotropin receptor (Homo sapiens) (UniProt P16473). The experiment in a line: qHTS assay to identify small molecule antagonists of the thyroid stimulating hormone receptor (TSHR) signaling pathway (AID 1259385; calls by dose curve; also: nearly all actives have a fitted effect of over 20% in size; also: potency is read from the fitted curve at half-maximal effect). In outline:
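TSHR-HEK293 cells were plated and held 18 h at 37C/5% CO2, then given compound plus Ro20-1724 and stimulated with TSH at 1.5 ng/mL final. After 30 min at room temperature, cAMP was detected with cAMP-d2/anti-cAMP-cryptate (1 h) by fluorescence.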

A short description of test [19]: qHTS assay to identify small molecule antagonists of the sonic hedgehog signaling (Shh) pathway (AID 1259369; calls by dose curve; also: nearly all actives have a fitted effect of over 45% in size; also: potency is read from the fitted curve at half-maximal effect). The essentials:
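Read-out is luminescence from a firefly luciferase gene controlled by the Gli1 response element, in 3T3Gli1-Luc cells pre-incubated 4hr then exposed to compounds and conditioned medium for 24hr.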

Each structure is given as a SMILES string. Where “and” joins values, the source holds several entries; their conditions need not be identical. Identical values can stand only once. Values without a mark were called inactive. Inconclusive results are not listed. Calls of active or inactive are those of the source. Unless noted, calls follow the shape of the dose curve; as a rule, active = well fitted curve in the direction sought with a large enough effect in the repeat runs; inconclusive = weak or mixed curves; inactive = no such curve, though single readings can be large; an effect the other way counts as inactive or inconclusive.

In PubChem BioAssay (Tox21) one finds Potency and outcome data, which are given here for eight compounds.

Sequence of Thyrotropin-releasing hormone receptor (Homo sapiens) (P34981 whole entry, looked up): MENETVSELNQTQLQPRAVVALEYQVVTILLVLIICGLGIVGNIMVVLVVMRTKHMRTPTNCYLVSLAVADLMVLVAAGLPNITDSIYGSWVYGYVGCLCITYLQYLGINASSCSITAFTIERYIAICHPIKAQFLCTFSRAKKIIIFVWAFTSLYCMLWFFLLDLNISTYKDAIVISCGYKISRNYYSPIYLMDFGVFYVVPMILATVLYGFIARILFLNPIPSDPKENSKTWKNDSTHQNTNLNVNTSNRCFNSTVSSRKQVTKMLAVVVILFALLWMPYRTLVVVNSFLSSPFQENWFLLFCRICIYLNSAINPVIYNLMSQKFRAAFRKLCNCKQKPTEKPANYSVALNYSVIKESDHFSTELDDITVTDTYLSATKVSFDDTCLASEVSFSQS
Sequence of Thyrotropin receptor (Homo sapiens) (P16473 whole entry, looked up): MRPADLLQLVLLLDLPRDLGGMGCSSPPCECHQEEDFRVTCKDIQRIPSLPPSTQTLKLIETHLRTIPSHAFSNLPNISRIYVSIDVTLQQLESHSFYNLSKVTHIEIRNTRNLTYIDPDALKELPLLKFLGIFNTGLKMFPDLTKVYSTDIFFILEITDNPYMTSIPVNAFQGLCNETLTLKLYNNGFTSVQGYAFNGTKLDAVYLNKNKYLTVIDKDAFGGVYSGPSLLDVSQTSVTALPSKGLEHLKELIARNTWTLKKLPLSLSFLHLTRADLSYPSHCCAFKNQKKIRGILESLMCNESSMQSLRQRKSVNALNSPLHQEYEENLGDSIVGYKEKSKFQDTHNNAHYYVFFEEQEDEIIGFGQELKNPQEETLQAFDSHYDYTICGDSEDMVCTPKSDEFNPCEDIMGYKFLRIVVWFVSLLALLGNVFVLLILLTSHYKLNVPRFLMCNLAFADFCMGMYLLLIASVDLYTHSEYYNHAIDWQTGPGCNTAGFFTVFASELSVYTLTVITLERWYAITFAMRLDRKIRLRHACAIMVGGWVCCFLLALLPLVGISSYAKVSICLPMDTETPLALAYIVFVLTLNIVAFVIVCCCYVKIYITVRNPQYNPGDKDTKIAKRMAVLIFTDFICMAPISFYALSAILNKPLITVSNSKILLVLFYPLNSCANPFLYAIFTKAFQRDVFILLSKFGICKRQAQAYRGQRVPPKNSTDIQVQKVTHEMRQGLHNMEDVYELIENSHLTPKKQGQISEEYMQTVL
Sequence of Estrogen receptor beta (Homo sapiens) (Q92731 whole entry, looked up): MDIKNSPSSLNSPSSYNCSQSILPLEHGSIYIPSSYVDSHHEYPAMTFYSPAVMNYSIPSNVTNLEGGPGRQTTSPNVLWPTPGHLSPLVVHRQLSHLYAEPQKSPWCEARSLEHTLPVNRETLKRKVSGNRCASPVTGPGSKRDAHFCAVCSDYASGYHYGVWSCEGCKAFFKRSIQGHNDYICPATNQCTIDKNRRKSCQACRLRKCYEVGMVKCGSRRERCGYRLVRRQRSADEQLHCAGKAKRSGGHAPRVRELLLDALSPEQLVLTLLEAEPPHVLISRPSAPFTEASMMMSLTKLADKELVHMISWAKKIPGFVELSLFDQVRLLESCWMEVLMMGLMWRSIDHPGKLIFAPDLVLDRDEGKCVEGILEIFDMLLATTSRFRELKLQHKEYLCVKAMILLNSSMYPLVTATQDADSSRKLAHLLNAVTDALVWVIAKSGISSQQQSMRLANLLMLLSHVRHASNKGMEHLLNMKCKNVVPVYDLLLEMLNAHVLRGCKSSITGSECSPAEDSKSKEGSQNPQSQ
Sequence of Progesterone receptor (Homo sapiens) (P06401 whole entry, looked up): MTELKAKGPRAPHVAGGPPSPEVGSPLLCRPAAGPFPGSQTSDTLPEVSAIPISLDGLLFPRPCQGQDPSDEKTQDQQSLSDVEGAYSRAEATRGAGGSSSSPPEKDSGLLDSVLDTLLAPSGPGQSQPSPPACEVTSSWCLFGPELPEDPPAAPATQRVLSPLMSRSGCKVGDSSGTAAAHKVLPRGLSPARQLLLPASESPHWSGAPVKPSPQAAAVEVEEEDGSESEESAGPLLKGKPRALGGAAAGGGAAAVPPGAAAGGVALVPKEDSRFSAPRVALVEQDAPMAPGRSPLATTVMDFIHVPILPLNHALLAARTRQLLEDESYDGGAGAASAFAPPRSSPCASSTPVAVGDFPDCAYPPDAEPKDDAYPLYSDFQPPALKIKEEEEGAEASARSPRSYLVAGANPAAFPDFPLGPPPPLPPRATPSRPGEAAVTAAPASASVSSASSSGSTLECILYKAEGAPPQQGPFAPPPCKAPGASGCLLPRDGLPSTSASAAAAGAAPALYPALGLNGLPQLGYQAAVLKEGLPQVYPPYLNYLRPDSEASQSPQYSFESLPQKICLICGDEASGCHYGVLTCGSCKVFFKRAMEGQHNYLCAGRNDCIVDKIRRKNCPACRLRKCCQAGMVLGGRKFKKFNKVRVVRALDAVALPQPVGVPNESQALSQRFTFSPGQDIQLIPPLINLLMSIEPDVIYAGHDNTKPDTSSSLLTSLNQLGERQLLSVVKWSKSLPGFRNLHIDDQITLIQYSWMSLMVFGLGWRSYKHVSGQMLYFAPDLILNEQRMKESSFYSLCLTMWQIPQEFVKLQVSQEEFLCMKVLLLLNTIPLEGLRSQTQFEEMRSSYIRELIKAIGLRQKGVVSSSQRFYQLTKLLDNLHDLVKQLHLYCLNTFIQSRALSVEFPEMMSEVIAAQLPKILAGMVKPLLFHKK
Sequence of Estrogen receptor (Homo sapiens) (P03372 whole entry, looked up): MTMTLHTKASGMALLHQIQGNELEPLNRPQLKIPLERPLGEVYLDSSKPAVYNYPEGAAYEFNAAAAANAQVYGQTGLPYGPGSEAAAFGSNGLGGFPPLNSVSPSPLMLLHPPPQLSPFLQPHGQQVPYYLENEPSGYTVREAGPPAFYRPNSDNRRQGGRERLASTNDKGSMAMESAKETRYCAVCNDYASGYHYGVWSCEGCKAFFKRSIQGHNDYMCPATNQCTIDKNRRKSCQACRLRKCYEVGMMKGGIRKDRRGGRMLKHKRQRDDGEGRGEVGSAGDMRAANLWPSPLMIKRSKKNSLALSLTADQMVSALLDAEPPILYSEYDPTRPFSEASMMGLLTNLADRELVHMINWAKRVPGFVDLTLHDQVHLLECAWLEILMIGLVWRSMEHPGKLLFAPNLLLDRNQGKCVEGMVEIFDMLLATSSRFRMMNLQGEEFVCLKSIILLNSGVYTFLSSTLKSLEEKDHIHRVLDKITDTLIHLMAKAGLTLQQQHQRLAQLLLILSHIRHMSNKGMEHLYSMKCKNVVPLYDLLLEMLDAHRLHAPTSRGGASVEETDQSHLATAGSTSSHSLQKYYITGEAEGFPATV

In the case of `Cc1nc2ccccc2c(=O)n1-c1ccccc1Cl`, the Potency entry in test [1], in test [2], in [3], in test [4], in [5] and in [6] was “inactive” in each case. In addition, the Potency entry in [7], in test [8], in [9], in test [10], in test [11] and in [12] was “inactive” throughout. Also, in [13], the compound was classed as inactive.
With `C=CC(=O)NC(C)(C)CC(C)=O`, the Potency entry in test [1], in [2], in test [3], in test [4], in test [5] and in test [6] was “inactive” throughout. Also, the Potency entry in test [14], in test [7], in test [15], in [8], in [9] and in [10] was “inactive” each time. Besides, the Potency entry in test [11] and in test [12] was “inactive” in each case. Also, the result in [16] and in test [13] was inactive.
In the case of `CCCCC1C(=O)NC(=O)N(C2CCCCC2)C1=O` (configuration not stated), the Potency result in test [1], in test [3], in test [4], in test [5], in test [6] and in [14] was “inactive” throughout. The Potency result in test [8], in test [9], in [10] and in test [11] was “inactive” each time. Also, in test [16], the compound was called inactive.
`CCOP(=O)(O)C(N)=O`: the Potency result in test [1], in [2], in [3], in test [4], in test [5] and in [6] was “inactive” in each case. Moreover, the Potency entry in [18], in test [14], in [7], in test [15], in test [8] and in [9] was “inactive” in each case. Further, the Potency result in [10], in [11] and in [12] was “inactive” each time. Besides, the outcome in [17], in test [16] and in [13] was inactive.
As for `Clc1ccccc1`, the Potency in test [19] was 0.479 µM (active). The Potency result in test [3], in test [4], in test [5], in [6], in test [14] and in test [7] was “inactive” in each case. Further, the Potency entry in test [15], in test [8], in test [9], in test [10], in [11] and in test [12] was “inactive” throughout. For the same compound, the compound was called inactive in test [16] and in test [13].
On to `NCCc1cc(O)c(O)cc1O`, for which the Potency entry in test [19], in test [3], in test [4], in test [5], in test [6] and in test [7] was “inactive” each time. Besides, the Potency entry in test [15], in test [8], in test [9], in [10], in test [11] and in test [12] was “inactive” throughout. Also, in test [13], the compound was classed as inactive.
Regarding `COc1cc(CC(C)N)c(OC)cc1Br` (configuration not stated), the Potency in [19] is 15.9 µM (active); in [4], 63.2 µM (active). Moreover, the Potency entry in [3], in test [6], in test [18], in test [9], in test [10] and in [11] was “inactive” in each case. In test [12], the Potency result was “inactive”. The outcome in test [17], in test [16] and in [13] was inactive.
`CCCCCCCCn1sccc1=O`: the Potency result in test [1] and in test [6] was “inactive” each time. The Potency was 27.4 µM (active) and 32.1 µM (active) in [2]; 61.3 µM (active) and 57.1 µM (active) in test [3]; 30.7 µM (active) and 28.6 µM (active) in test [4]; 27.4 µM (active) and 28.6 µM (active) in test [5]; 61.3 µM (active) and 71.9 µM (active) in [18]; 34.4 µM (active) and 1.43 µM (active) in test [15]. The Potency in [8] is 48.7 µM (active) and 1.14 µM (active); in [9], 43.4 µM (active); in test [10], 49.1 µM (active) and 51.3 µM (active). The call in test [17], in [16] and in [13] was inactive.
